Where “and” joins values, the source holds several entries; their conditions need not be identical. Identical values can stand only once. Records with an inconclusive call do not appear. A structure can be active in one record and inactive in another. Calls of active or inactive are those of the source. Unless noted, the call rests on the fitted dose curve; in most records, active means well fitted curve in the direction sought with a large enough effect in the repeat runs; inconclusive means weak or mixed curves; inactive means no such curve, though single readings can be large; an effect the other way counts as inactive or inconclusive.
How the values were obtained:
[1] = molecular target: Peroxisome proliferator-activated receptor delta (Homo sapiens) (UniProt Q03181); assay: qHTS assay to identify small molecule agonists of the peroxisome proliferator-activated receptor delta (PPARd) signaling pathway (AID 743212; calls by dose curve; further: potency means the concentration at half of the fitted maximal effect)
Outline: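 HEK293H PPARd-bla cells; 5 h preincubation 37 C/5% CO2; compound (DMSO) 37 C; LiveBLAzer B/G FRET substrate 2 h RT; fluorescence intensity.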

[2] = qHTS assay to identify small molecule antagonists of the peroxisome proliferator-activated receptor delta (PPARd) signaling pathway - cell viability counter screen (AID 743213); further: nearly all actives have a fitted effect of over 50% in size; further: potency means the concentration at half of the fitted maximal effect
Outline: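 Same-well viability: cells pre-incubated 5 h, dosed with compound plus 300 nM L165041, kept 17 h at 37 C, FRET substrate 2 h RT, then CellTiter-Glo 30 min RT and luminescence.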

[3] = molecular target: Peroxisome proliferator-activated receptor delta (Homo sapiens) (UniProt Q03181); assay: qHTS assay to identify small molecule antagonists of the peroxisome proliferator-activated receptor delta (PPARd) signaling pathway (AID 743215; active means well fitted inhibition curve with a large enough effect in the signal ratio in the repeat runs, not every such curve was filed as active; the % refers to the signal ratio;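 further: cells stimulated with agonist L165041 at 300 nM final during compound exposure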; further: potency means the concentration at half of the fitted maximal effect)
Outline: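 Antagonist-mode beta-lactamase reporter screen: HEK293H cells with UAS-bla under PPARd control, stimulated by 300 nM L165041 (final) alongside test compound for 17 h at 37 C, then FRET fluorescence after 2 h substrate incubation.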

[4] = molecular target: Bile acid receptor (Homo sapiens) (UniProt Q96RI1); assay: qHTS assay to identify small molecule antagonists of the farnesoid-X-receptor (FXR) signaling pathway (AID 743217; active means well fitted inhibition curve with a large enough effect in the signal ratio in the repeat runs, not every such curve was filed as active; the % refers to the signal ratio; further: potency means the concentration at half of the fitted maximal effect)
Outline: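 Beta-lactamase reporter under UAS control in HEK 293T cells; compound exposure 16 h at 37 °C in the presence of chenodeoxycholic acid (50 uM final); signal from B/G FRET substrate after 2 h at room temperature.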

[5] = qHTS assay to identify small molecule agonists of the farnesoid-X-receptor (FXR) signaling pathway - cell viability counter screen (AID 743218); further: nearly all actives have a fitted effect of over 45% in size; further: potency means the concentration at half of the fitted maximal effect
Outline: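 In GeneBLAzer FXR-UAS-bla HEK 293T cells, compounds act for 16 h at 37 C. Cell viability is then scored in the reporter wells by CellTiter-Glo, 30 min at RT, luminescence.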

[6] = qHTS assay to identify small molecule antagonists of the farnesoid-X-receptor (FXR) signaling pathway - cell viability counter screen (AID 743221; active means well fitted cell-killing curve with a large enough effect in the repeat runs, not every such curve was filed as active; further: nearly all actives have a fitted effect of over 50% in size; further: potency means the concentration at half of the fitted maximal effect)
Outline: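 CellTiter-Glo, 30 min RT, luminescence; same wells as the LiveBLAzer FRET read. Cells: FXR-UAS-bla HEK 293T. Treatment: compound with chenodeoxycholic acid 50 uM final, 16 h at 37 C.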

[7] = molecular target: Vitamin D3 receptor (Homo sapiens) (UniProt P11473); assay: qHTS assay to identify small molecule agonists of the vitamin D receptor (VDR) signaling pathway (AID 743222; calls by dose curve)
Outline: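 Agonist activity measured in VDR-bla reporter cells. Exposure 16 h, 37C, 5% CO2; detection by B/G FRET substrate, 2 h RT.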

[8] = molecular target: Vitamin D3 receptor (Homo sapiens) (UniProt P11473); assay: qHTS assay to identify small molecule antagonists of the vitamin D receptor (VDR) signaling pathway (AID 743223; active means well fitted inhibition curve with a large enough effect in the signal ratio in the repeat runs, not every such curve was filed as active; the % refers to the signal ratio; further: potency means the concentration at half of the fitted maximal effect)
Outline: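 After VDR-bla cells are plated and left 4 h at 37C, DMSO-dissolved compounds and 3 nM (final) calcitriol agonist are added. Incubation continues 16 h at 37C; FRET beta-lactamase substrate then develops 2 h at room temperature.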

[9] = molecular target: Bile acid receptor (Homo sapiens) (UniProt Q96RI1); assay: qHTS assay to identify small molecule agonists of the farnesoid-X-receptor (FXR) signaling pathway (AID 743220; active means well fitted activation curve with a large enough effect in the signal ratio in the repeat runs, not every such curve was filed as active; the % refers to the signal ratio)
Outline: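 Beta-lactamase reporter under UAS control in GeneBLAzer FXR HEK 293T cells (5000/well) measured with LiveBLAzer FRET substrate after 2 h at room temperature. Compound exposure lasted 16 h at 37C.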

[10] = qHTS assay to identify small molecule agonists of the vitamin D receptor (VDR) signaling pathway - cell viability counter screen (AID 743224); further: nearly all actives have a fitted effect of over 50% in size; further: potency means the concentration at half of the fitted maximal effect
Outline: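 VDR-bla cell line, quantitative HTS format; 16 h compound incubation (37C, 5% CO2); ATP-based CellTiter-Glo luminescence measured in the reporter assay wells.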

Measured: Potency

Vitamin D3 receptor (Homo sapiens), sequence (P11473 whole entry, looked up): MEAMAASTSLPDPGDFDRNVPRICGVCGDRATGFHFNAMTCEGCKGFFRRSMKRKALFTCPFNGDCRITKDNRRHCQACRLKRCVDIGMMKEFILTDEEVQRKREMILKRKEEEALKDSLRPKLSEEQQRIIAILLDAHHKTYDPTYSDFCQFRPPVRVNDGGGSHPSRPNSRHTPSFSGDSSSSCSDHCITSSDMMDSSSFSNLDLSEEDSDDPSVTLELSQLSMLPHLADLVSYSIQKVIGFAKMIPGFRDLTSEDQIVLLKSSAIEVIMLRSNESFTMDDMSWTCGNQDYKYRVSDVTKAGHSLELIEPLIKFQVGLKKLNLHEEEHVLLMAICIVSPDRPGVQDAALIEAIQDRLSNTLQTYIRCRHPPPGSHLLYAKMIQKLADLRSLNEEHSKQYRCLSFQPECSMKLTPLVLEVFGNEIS
Peroxisome proliferator-activated receptor delta (Homo sapiens), sequence (Q03181 whole entry, looked up): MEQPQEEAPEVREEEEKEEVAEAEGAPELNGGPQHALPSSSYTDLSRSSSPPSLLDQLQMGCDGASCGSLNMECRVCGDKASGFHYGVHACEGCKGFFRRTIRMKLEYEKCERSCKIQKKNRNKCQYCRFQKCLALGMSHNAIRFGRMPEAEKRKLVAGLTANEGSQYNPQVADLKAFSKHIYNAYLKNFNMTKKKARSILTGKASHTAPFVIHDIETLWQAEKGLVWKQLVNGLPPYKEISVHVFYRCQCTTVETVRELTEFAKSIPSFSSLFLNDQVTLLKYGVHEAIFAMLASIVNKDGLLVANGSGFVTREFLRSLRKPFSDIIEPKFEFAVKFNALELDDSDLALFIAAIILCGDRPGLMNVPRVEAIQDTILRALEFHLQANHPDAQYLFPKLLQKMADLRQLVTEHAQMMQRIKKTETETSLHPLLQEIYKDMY
Bile acid receptor (Homo sapiens), sequence (Q96RI1 whole entry, looked up): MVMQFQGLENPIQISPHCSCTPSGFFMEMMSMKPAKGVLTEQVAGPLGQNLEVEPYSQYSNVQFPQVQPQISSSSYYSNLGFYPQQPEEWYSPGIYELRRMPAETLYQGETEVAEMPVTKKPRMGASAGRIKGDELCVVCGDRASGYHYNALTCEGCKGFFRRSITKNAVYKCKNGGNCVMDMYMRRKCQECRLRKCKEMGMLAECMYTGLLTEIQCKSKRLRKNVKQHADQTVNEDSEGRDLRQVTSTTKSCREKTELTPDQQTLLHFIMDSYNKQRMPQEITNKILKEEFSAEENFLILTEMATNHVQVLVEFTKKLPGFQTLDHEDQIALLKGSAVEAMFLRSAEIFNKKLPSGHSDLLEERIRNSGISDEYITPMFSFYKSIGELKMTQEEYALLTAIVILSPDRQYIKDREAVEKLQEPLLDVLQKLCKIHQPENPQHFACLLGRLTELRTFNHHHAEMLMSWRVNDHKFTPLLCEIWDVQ

CN(C)CCc1c[nH]c2ccc(O)cc12
not listed: [9] | [10]
inactive: all other assays above

ClC(Cl)=C(c1ccc(Cl)cc1)c1ccc(Cl)cc1
active: [5] 38.9 µM
inactive and 38.9 µM (active): [10]
not listed: [4]
inactive: all other assays above

CCCCCCCCCBr
not listed: [4] | [9] | [10]
inactive: all other assays above

CCC(C)(C)C(=O)OC1=C(c2ccc(Cl)cc2Cl)C(=O)OC12CCCCC2
not listed: [4] | [8]
inactive: all other assays above

CC(Cc1ccc(C(C)(C)C)cc1)CN1C[C@@H](C)O[C@@H](C)C1 (stereo partly drawn)
inactive: [1] | [2] | [3] | [4] | [9] | [6]

CC1(C)C(/C=C(\Cl)C(F)(F)F)C1C(=O)OC(C#N)c1cccc(Oc2ccccc2)c1 (stereo not drawn)
active: [4] 17.7 µM
inactive: all other assays above

ClC1=C(Cl)C2(Cl)C3C(Cl)C=CC3C1(Cl)C2(Cl)Cl (stereo not drawn)
active: [10] 43.6 µM
inactive: [1] | [2] | [3] | [6]

C1CCC2CCCCC2C1 (stereo not drawn)
inactive: all assays above

CC(=O)c1cc(C(C)(C)C)cc2c1CCC2(C)C
active: [10] 49 µM
not listed: [4] | [5] | [9]
inactive: all other assays above

CCN(CC)c1c([N+](=O)[O-])cc(C(F)(F)F)c(N)c1[N+](=O)[O-]
not listed: [4] | [5] | [9]
inactive: all other assays above

CCCCCCCCCCCCCN1CC(C)OC(C)C1 (stereo not drawn)
inactive: [1] | [2] | [3] | [5] | [6] | [10]

BrCBr
not listed: [4] | [9] | [10]
inactive: all other assays above

CCOC(=O)OC1=C(c2cc(C)ccc2C)C(=O)NC12CCC(OC)CC2 (stereo not drawn)
not listed: [3] | [8]
inactive: all other assays above

O=[N+]([O-])c1ccc(Oc2ccc(C(F)(F)F)cc2[N+](=O)[O-])cc1
not listed: [3] | [5] | [8]
inactive: all other assays above

CN(C)CCc1c[nH]c2cccc(O)c12
inactive: [1] | [2] | [3] | [5] | [7] | [8]

Cc1cc(C(C)(C)c2cc(C)c(O)c(C)c2)cc(C)c1O
active: [2] 42.2 µM | [5] 47.4 µM
inactive: [1] | [9]

C[C@]12Cc3nonc3C[C@@H]1CC[C@@H]1[C@@H]2CC[C@@]2(C)[C@H]1CC[C@]2(C)O
not listed: [10]
inactive: all other assays above

CC(C)OS(C)(=O)=O
not listed: [8]
inactive: all other assays above

CC(C)(C)C(O)/C(=C\c1ccc(Cl)cc1Cl)n1cncn1 (stereo not drawn)
inactive: [1] | [9]
active: [10] 59.3 µM

O=C/C(Cl)=C(/Cl)C(=O)O
inactive: [1] | [6] | [7] | [10]

Nc1ccccc1C(=O)OC/C=C/c1ccccc1
inactive: [1] | [3] | [6]

CN(C)c1ccc(N=Nc2ccccc2)cc1
not listed: [2] | [7]
inactive: all other assays above

C[C@H]1CC[C@@H]2[C@@H](C)[C@H]3[C@H](C[C@H]4[C@@H]5CC=C6CC(O[C@@H]7O[C@H](CO)[C@H](O)[C@H](O[C@@H]8O[C@H](CO)[C@@H](O)[C@H](O)[C@H]8O)[C@H]7O[C@H]7O[C@@H](C)[C@H](O)[C@@H](O)[C@H]7O)CC[C@]6(C)[C@H]5CC[C@]34C)N2C1 (stereo partly drawn)
active: [5] 8.02 µM | [6] 14.3 µM
inactive: [1] | [3] | [7] | [8]

Clc1ccc(C(c2ccccc2Cl)C(Cl)(Cl)Cl)cc1 (stereo not drawn)
active: [5] 62.1 µM | [10] 43.9 µM
inactive: [1] | [3] | [6] | [7] | [8]

CCCCCCCCCCCCBr
active: [5] 13.8 µM | [6] 43.6 µM
inactive: [1] | [7] | [8]

CN(C)C1CSSSC1
inactive: [1] | [2] | [6] | [7] | [10]

O=C1NCN(c2ccccc2)C12CCN(CC1COc3ccccc3O1)CC2 (stereo not drawn)
inactive: [1] | [3] | [6] | [7] | [8] | [10]

[Cl][Sb]([Cl])[Cl]
inactive: [1] | [2] | [5] | [6] | [10]

Fc1ccc(Oc2ccnc3cc(Cl)cc(Cl)c23)cc1
inactive: [1] | [2] | [9] | [6]
active: [10] 49 µM

N#CCCSCCC#N
inactive: [1] | [3] | [5] | [6] | [10]

ClC1=C(Cl)[C@]2(Cl)[C@H]3[C@H]([C@H]4C=C[C@H]3C4)[C@@]1(Cl)C2(Cl)Cl
inactive: [1] | [2] | [5] | [6] | [10]

CCCN(CCC)c1c([N+](=O)[O-])cc(S(N)(=O)=O)cc1[N+](=O)[O-]
active: [2] 37 µM | [3] 58.6 µM | [4] 58.6 µM | [6] 52.2 µM | [10] 52.2 µM

COc1cccc(C(=O)CCN[C@@H](C)[C@H](O)c2ccccc2)c1
active: [10] 33.5 µM
not listed: [2] | [3] | [8]
inactive: all other assays above

CC1(C)[C@H](C(=O)O[C@H](C#N)c2cccc(Oc3ccccc3)c2)[C@@H]1/C=C(\Cl)C(F)(F)F
inactive: [1] | [5] | [9]

O=C(O)C1C2CCC(O2)C1C(=O)O (stereo not drawn)
inactive: [1] | [3] | [5] | [6] | [7] | [8]

CC(C)(C)c1cc([N+](=O)[O-])cc(C(C)(C)C)c1O
inactive: [1] | [3] | [5] | [9] | [7]

CCCCCCCCCCCCCCC(Br)C(=O)O (stereo not drawn)
active: [1] 13.8 µM | [5] 21.9 µM
inactive: [3] | [4] | [8]

CCCN(CCC)CCc1c[nH]c2ccccc12
not listed: [2] | [9] | [10]
inactive: all other assays above

COP(=O)(OC)SCn1c(=O)oc2cc(Cl)cnc21
inactive: [1] | [2] | [6] | [7]

CCc1nn(C)c(C(=O)NCc2ccc(C(C)(C)C)cc2)c1Cl
active: [5] 49 µM | [10] 27.5 µM
inactive: [1] | [9] | [7]

CCOP(=S)(OCC)OC(Cl)C(Cl)(Cl)Cl (stereo not drawn)
inactive: [1] | [3] | [5] | [6] | [7] | [10]

CC(C)[C@H](C(=O)O[C@H](C#N)c1cccc(Oc2ccccc2)c1)c1ccc(Cl)cc1
inactive: [1] | [2] | [6]

O=[N+]([O-])c1ccc2ccc3cccc4ccc1c2c34
not listed: [1]
inactive: all other assays above

COc1ccc(OC)c(CC(C)N)c1 (stereo not drawn)
inactive: [1] | [3] | [5] | [6] | [7] | [8]

O=C1c2ccccc2C(=O)C1C(=O)C(c1ccccc1)c1ccc(Cl)cc1 (stereo not drawn)
active: [5] 38.9 µM | [10] 21.9 µM
inactive: [1] | [6] | [7] | [8]

Cc1ccc(OP(=O)(Oc2ccccc2)Oc2ccccc2)cc1
not listed: [2] | [4] | [10]
inactive: all other assays above

Clc1ccc(CCC(Cn2ccnc2)Sc2c(Cl)cccc2Cl)cc1 (stereo not drawn)
inactive: [1] | [7]

COc1ccc(N)cc1N
inactive: [1] | [5] | [6] | [7] | [8]

COc1cc(C=O)cc2c1[C@H](COC(N)=O)[C@]1(OC(C)=O)ON2C[C@H]2[C@@H]1N2C(C)=O
inactive: [1] | [2] | [7] | [10]

COc1cccc2c1C(=O)c1c(O)c3c(c(O)c1C2=O)C[C@@](O)(C(=O)CO)CC3OC1CC(N2CCOC(OC)C2)C(O)C(C)O1 (stereo partly drawn)
inactive: [1] | [2] | [5] | [6] | [10]

CC(C)N1C(=O)N(c2ccccc2)CSC1=NC(C)(C)C
inactive: [1] | [6] | [7]
active: [10] 49 µM

CCCN(CC)CC1COC2(CCC(C(C)(C)C)CC2)O1 (stereo not drawn)
inactive: [1] | [5] | [6] | [7] | [8] | [10]

C[C@]12CC[C@@H]3c4ccc(OC(=O)N(CCCl)CCCl)cc4CC[C@H]3[C@@H]1CC[C@@H]2O
inactive: [1] | [9] | [10]
active: [4] 21.1 µM

Clc1ccc(C(Cl)(Cl)Cl)c(Cl)c1
not listed: [2] | [4] | [9]
inactive: all other assays above

CC(C)CC(C)N (stereo not drawn)
inactive: [1] | [3] | [5] | [6]

N#CCCC(Br)(C#N)CBr (stereo not drawn)
inactive: [1] | [9] | [6]
active: [10] 43.6 µM

O=C(CCl)Nc1ccccc1
active: [3] 17.4 µM | [10] 24.5 µM
inactive: [2] | [5] | [9]

CCCCCCCCCC[N+](C)(C)CCCCCCCCCC
active: [2] 19.5 µM | [5] 49 µM | [6] 54.9 µM | [8] 43.6 µM | [10] 19.5 µM

CN(C)[C@@H]1C(=O)C(C(N)=O)=C(O)[C@@]2(O)C(=O)C3=C(O)c4c(O)ccc(Cl)c4[C@@](C)(O)[C@H]3C[C@@H]12
inactive: [2] | [5] | [9] | [6] | [10]

O=c1[nH]c2ccccc2n1C1CCN(CCCC(c2ccc(F)cc2)c2ccc(F)cc2)CC1
inactive: [9]
active: [2] 21.9 µM and 29.8 µM | [5] 21.9 µM | [10] 21.9 µM
